Several values for one entry are separate records, joined by “and”; a condition that tells them apart may be missing. Equal entries are not always repeated. Among all 5,500 compounds or so, about 2,000 (36%) were called active. Inconclusive results (about 18%) are left out. Cut-off read from the data, not from the text of the source: active = normalized growth mostly below about 0.91 (no sharp cut-off); inconclusive = no clear call, values can overlap the other calls; inactive = mostly above about 0.92. The list shows a part of the results.
Assay: chemical genetic growth profiling, strain panel (AID 1159580);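 note: tested at 20 µM; growth read once vehicle control cultures reached saturation at 30 °C; 1 = growth at the plate median or of vehicle wells; lower values mean less growth of the strain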
Settings: S. cerevisiae deletion strains, growth OD

Measured: normalized growth

CC1(C)C[C@@H]2C(=O)CC[C@H]3O[C@]3(C)CC[C@H]21
inactive: locus YAL013W, strain DEP1, hits give low values 1.01 | locus YAL021C, strain ccr4, hits give low values 0.98 | locus YAL026C, strain drs2, hits give low values 1.04 | locus YAL030W, strain snc1, hits give low values 1.01 | locus YBL061C, strain skt5, hits give low values 1.03 | locus YBR009C, strain hhf1, hits give low values 1.02 | locus YBR021W, strain FUR4, hits give low values 1.01 | locus YBR023C, strain chs3, hits give low values 1.02 | locus YBR171W, strain sec66, hits give low values 1.02 | locus YBR229C, strain ROT2, hits give low values 1 | locus YBR231C, strain swc5, hits give low values 1 | locus YBR279W, strain paf1, hits give low values 1 | locus YCL011C, strain gbp2, hits give low values 1.02 | locus YCL016C, strain dcc1, hits give low values 1.01 | locus YCL029C, strain bik1, hits give low values 0.994 | locus YCL061C, strain MRC1, hits give low values 1.01 | locus YCL069W, strain vba3, hits give low values 1.01 | locus YCR088W, strain abp1, hits give low values 1.01 | locus YDL005C, strain med2, hits give low values 1.01 | locus YDL035C, strain GPR1, hits give low values 1.01 | locus YDL040C, strain nat1, hits give low values 1.02 | locus YDL074C, strain BRE1, hits give low values 1.04 | locus YDL101C, strain DUN1, hits give low values 1.02 | locus YDL134C, strain PPH21, hits give low values 1.01 | locus YDL185W, strain tfp1, hits give low values 0.995 | locus YDL192W, strain arf1, hits give low values 0.996 | locus YDR001C, strain nth1, hits give low values 1.02 | locus YDR069C, strain doa4, hits give low values 1.03 | locus YDR101C, strain arx1, hits give low values 0.986 | locus YDR137W, strain rgp1, hits give low values 1.02 | locus YDR150W, strain NUM1, hits give low values 1.01 | locus YDR159W, strain sac3, hits give low values 1.05 | locus YDR162C, strain NBP2, hits give low values 1.02 | locus YDR195W, strain ref2 1.01 | locus YDR297W, strain sur2, hits give low values 1.01 | locus YDR318W, strain mcm21, hits give low values 0.994 | locus YDR334W, strain swr1, hits give low values 1.01 | locus YDR335W, strain msn5, hits give low values 1.01 | locus YDR388W, hits give low values 0.996 | locus YDR392W, strain spt3, hits give low values 0.914 | locus YDR502C, strain sam2, hits give low values 0.994 | locus YEL003W, strain gim4, hits give low values 1.01 | locus YEL037C, strain rad23, hits give low values 1.01 | locus YEL061C, strain CIN8 (second series), hits give low values 1.02 | locus YEL061C, strain CIN8, hits give low values 1 | locus YER015W, strain faa2, hits give low values 1.01 | locus YER016W, strain bim1, hits give low values 1.01 | locus YER110C, hits give low values 0.989 | locus YER111C, strain swi4, hits give low values 1.01 | locus YER155C, strain BEM2 (second series), hits give low values 1.03 | locus YER155C, strain BEM2, hits give low values 1 | locus YER167W, strain BCK2, hits give low values 1.01 | locus YFR010W, strain ubp6, hits give low values 1.04 | locus YGL078C, strain dbp3, hits give low values 0.999 | locus YGL086W, strain mad1, hits give low values 0.966 | locus YGL167C, strain pmr1, hits give low values 1.02 | locus YGL173C, strain kem1, hits give low values 1.03 | locus YGL227W, strain vid30, hits give low values 1.01 | locus YGL240W, strain doc1, hits give low values 1.02 | locus YGL248W, strain PDE1, hits give low values 1 | locus YGL253W, strain hxk2, hits give low values 1.03 | locus YGR078C, strain PAC10, hits give low values 1.02 | locus YGR135W, strain pre9, hits give low values 0.999 | locus YGR229C, strain SMI1, hits give low values 1.01 | locus YGR252W, strain gcn5, hits give low values 1.01 | locus YHR013C, strain ard1, hits give low values 1.03 | locus YHR027C, strain rpn1, hits give low values 1.02 | locus YHR030C, strain SLT2, hits give low values 1.01 and 0.967 | locus YHR079C, strain IRE1 (second series), hits give low values 0.996 | locus YHR079C, strain IRE1, hits give low values 0.953 | locus YHR094C, strain hxt1, hits give low values 0.998 | locus YHR129C, strain ARP1, hits give low values 1.01 | locus YHR142W, strain chs7, hits give low values 1.02 | locus YHR200W, strain rpn10, hits give low values 0.997 | locus YIL066C, strain RNR3, hits give low values 1 | locus YIL073C, strain SPO22, hits give low values 0.968 | locus YIL125W, strain kgd1, hits give low values 0.998 | locus YIR030C, strain dcg1, hits give low values 0.986 | locus YJL092W, strain hpr5, hits give low values 1.02 | locus YJL095W, strain BCK1 (second series), hits give low values 1.04 | locus YJL095W, strain BCK1, hits give low values 1.01 and 0.961 | locus YJL115W, strain asf1, hits give low values 1.01 | locus YJL129C, strain trk1, hits give low values 1.02 | locus YJL134W, strain LCB3, hits give low values 1.01 | locus YJL154C, strain vps35, hits give low values 1.01 | locus YJL164C, strain tpk1, hits give low values 0.995 | locus YJL166W, strain qcr8, hits give low values 1.04 | locus YJL168C, strain set2, hits give low values 0.994 | locus YJL187C, strain SWE1 (second series), hits give low values 1.02 | locus YJL187C, strain SWE1, hits give low values 1 | locus YJR043C, strain POL32, hits give low values 1 | locus YJR066W, strain TOR1, hits give low values 0.998

Reference: PubChem BioAssay AID1159580 (chemical genetic matrix, 2015)
